# Data as given in PubChem BioAssay AID382 (SGCOxCompounds, 2006).
# Activity calls are given as the source filed them. No rule for the calls is given here.
# Molecular target: Dual specificity protein kinase CLK1 (Homo sapiens) (UniProt P49759)
# Test: CLK1 binders by thermal stabilization, biophysical, recombinant human kinase, DSF (AID 382)
# Details: buffer 10 mM HEPES, stronger effect = higher value
# [1] = at 10 µM, protein 2 µM, NaCl 150 mM, with 50 mM Arg/Glu
# [2] = at 10 µM, protein 2 µM, pH 7.5, NaCl 150 mM
# [3] = at 10 µM, protein 2 µM, pH 7.5, NaCl 150 mM, with 50 mM Arg/Glu
# [4] = at 10 µM, protein 1.7 µM, pH 7.5, NaCl 150 mM, with 50 µM L-Arg/L-Glu (1:1)
# [5] = measured here: replicate experiment 2, at 10 µM, run 2, protein 2 µM, NaCl 150 mM, with 50 mM Arg/Glu
# [6] = measured here: replicate experiment 2, at 10 µM, run 2, protein 2 µM
# Dual specificity protein kinase CLK1 (Homo sapiens), sequence (P49759 whole entry, looked up): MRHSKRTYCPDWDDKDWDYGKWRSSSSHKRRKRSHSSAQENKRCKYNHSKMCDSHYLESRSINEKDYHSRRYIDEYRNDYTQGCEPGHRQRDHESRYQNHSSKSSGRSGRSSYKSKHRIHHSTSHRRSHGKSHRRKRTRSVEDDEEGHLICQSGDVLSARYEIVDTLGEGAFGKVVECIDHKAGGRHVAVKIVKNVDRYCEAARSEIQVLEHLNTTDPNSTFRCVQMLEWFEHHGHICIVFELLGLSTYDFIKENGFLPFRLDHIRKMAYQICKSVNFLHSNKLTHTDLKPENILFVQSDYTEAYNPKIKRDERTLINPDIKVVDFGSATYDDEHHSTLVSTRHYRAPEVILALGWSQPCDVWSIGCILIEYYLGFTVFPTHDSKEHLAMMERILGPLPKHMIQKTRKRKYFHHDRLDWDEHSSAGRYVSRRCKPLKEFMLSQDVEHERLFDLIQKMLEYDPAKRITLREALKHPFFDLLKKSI
compound,measurement,setting,value
CCN1/C(=C/C(C)=O)Sc2ccc(OC)cc21,Tm shift,[1],6.91 Celsius (active)
CC(C)[C@@H](CO)Nc1ccc2ncc(-c3ccc(C#N)cc3)n2n1,Tm shift,[1],5.84 Celsius (active)
Clc1cccc(-c2cnc3ccc(NCCc4ccccn4)nn23)c1,Tm shift,[2],4.83 Celsius (active)
CC(C)(C)c1nc2c3cc[nH]c(=O)c3c3cc(F)ccc3c2[nH]1,Tm shift,[3],3.6 Celsius (active)
CC(O)(O)C1(O)C[C@@H]2O[C@@]1(C)n1c3ccccc3c3c4c(c5c6ccccc6n2c5c31)C(=O)NC4 (some centres not stated),Tm shift,[3],5.1 Celsius (active)
CCOC(=O)c1c(C)[nH]c(/C=C2\C(=O)Nc3ccccc32)c1C,Tm shift,"at 10 µM, protein 2 µM",8.66 Celsius (active)
CC(C)c1ccc(Nc2ccn3ncc(-c4ccsc4)c3n2)cc1,Tm shift,[2],4.63 Celsius (active)
COc1ccc(C(=O)c2sc(Nc3cccc(C(F)(F)F)c3)nc2N)cc1,Tm shift,[4],3.7 Celsius (active)
Nc1nc(Nc2ccc(F)cc2)sc1C(=O)c1ccccc1,Tm shift,[4],3.3 Celsius (active)
CC(=O)c1cccc(-c2cnc3ccc(NCC4CC4)nn23)c1,Tm shift,[1],5.75 Celsius (active)
same,Tm shift,[5],6.01 Celsius
Clc1cccc(-c2cnc3ccc(NC4CCOCC4)nn23)c1,Tm shift,[1],6.06 Celsius (active)
same,Tm shift,[5],5.83 Celsius
NC1=N/C(=C2/CCNC(=O)c3[nH]c(Br)cc32)C(=O)N1,Tm shift,"at 10 µM, protein 2 µM",4.9 Celsius (active)
same,Tm shift,[6],10.5 Celsius
Nc1ncnc2c1c(I)cn2[C@@H]1O[C@H](CO)C(O)C1O (some centres not stated),Tm shift,"at 10 µM, protein 2 µM",4.43 Celsius (active)
same,Tm shift,[6],10.5 Celsius
